High-throughput results (PubChem)
Only some compounds are listed: those with a hit (about 2.3% of all), similar ones and a draw of the others.
M1 PAM parental – nonselective activator or artifact in parental CHO-K1 calcium assay; ATP EC20, Fluo-8 calcium fluorescence; 0% at ATP EC20, 100% at ATP max; 360,000 compounds, 0.02% hits; activation, % at 3 µM;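 active means activation above the run cutoff, the mean activation of all test compounds plus 3 SD, cut at about 40% in these data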;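 further: peak over basal fluorescence ratio in a 140 s read after ATP addition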
M1 ag – agonists of human M1 muscarinic receptor; P11229; CHO-K1 hM1, Fluo-8 calcium fluorescence, agonist mode; 0% DMSO, 100% acetylcholine EC100; activation, % at 3 µM; 360,000 compounds, 0.33% hits;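 active means activation above the run's mean compound activation plus 3 SD, cut at about 16% in these data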;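 further: peak over basal fluorescence ratio within a 140 s kinetic read after compound addition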
Target sequence (P11229 whole entry, looked up): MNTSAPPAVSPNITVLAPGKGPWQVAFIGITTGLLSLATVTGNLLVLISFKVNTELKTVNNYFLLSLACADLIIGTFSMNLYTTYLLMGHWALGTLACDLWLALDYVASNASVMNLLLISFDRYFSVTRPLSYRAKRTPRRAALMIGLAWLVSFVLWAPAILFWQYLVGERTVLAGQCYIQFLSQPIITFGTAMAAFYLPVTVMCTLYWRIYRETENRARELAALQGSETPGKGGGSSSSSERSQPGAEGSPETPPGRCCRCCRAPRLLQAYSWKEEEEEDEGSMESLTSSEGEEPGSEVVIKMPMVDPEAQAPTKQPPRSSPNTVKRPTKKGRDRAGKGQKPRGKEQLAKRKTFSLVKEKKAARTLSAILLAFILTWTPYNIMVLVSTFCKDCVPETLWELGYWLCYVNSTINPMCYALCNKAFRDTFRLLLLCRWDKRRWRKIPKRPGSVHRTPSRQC
M1 antag – antagonists of human M1 muscarinic receptor | P11229 | CHO-K1 hM1, Fluo-8 calcium fluorescence, ACh EC80 antagonist | inhibition, % at 3 µM | 360,000 compounds, 1.3% hits;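 active means percent inhibition above its own plate's cutoff, namely the mean of that plate's compound wells plus 3 SD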;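 further: peak over basal fluorescence ratio during 140 s after agonist addition; 0% = ACh EC80 plus DMSO and 100% = DMSO alone without agonist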
CHO-K1 Ca antag – M1 antagonist counterscreen hit in parental CHO-K1 cells | 360,000 compounds, 0.6% hits | AID 602250 | ATP-induced calcium, Fluo-8 fluorescence | inhibition, % at 3 µM;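 active means inhibition above a per-plate cutoff, the plate's mean sample inhibition plus 3 SD, cut at about 24% in these data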;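 further: 0% = DMSO plus EC80 ATP and 100% = DMSO alone without ATP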
M1 PAM – human CHRM1 positive allosteric modulation | P11229 | CHO-K1 hM1, Fluo-8 calcium fluorescence, ACh EC20; 0% = ACh EC20, 100% = maximal ACh | activation, % at 3 µM | 360,000 compounds, 0.088% hits | AID 588819; in the data active means activation above about 19%, passing the limit was not always enough
M1 ag parental – M1 agonist counterscreen hit in parental CHO-K1 cells | Fluo-8 calcium fluorescence; scaled to maximal ATP response, vehicle zero | activation, % at 3 µM | 360,000 compounds, 0.48% hits; in the data active means activation above about 15%;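 further: untransfected CHO-K1 host cells lacking M1 receptor as counterscreen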
Numbers without * were called inactive; . = no result shown.

SMILES	M1 PAM parental	M1 ag	M1 antag	CHO-K1 Ca antag	M1 PAM	M1 ag parental
CC(C)(C)C(=O)/C=c1\s/c(=C\c2ccc(-c3ccc([N+](=O)[O-])cc3)o2)c(=O)n1CC(=O)NC(N)=O	-10	23*	39*	26*	-9	16*
O=C(NC1CCCc2c1cnn2-c1cc(F)cc(F)c1)c1ccncc1 (configuration not stated)	-8	-4	-10	-8	6	2
Cc1cc(C)cc(CN2CCC(Oc3ccc(C(=O)N4CCCC4)cc3)CC2)c1	9	-4	9	-24	-9	2
COc1ccc(-c2c(-c3cc(OC)cc(OC)c3)n(C)c3ccc(-c4ccc(S(N)(=O)=O)cc4)cc23)cc1	9	-4	4	-3	-7	0
CC[N+](CC)(CC)CCOc1ccc(/C=C/c2ccccc2)cc1	-2	-7	95*	3	-27	0
C=CCOc1cccc(C(=O)N2CCCC(Nc3ccc4c(c3)OCCO4)C2)c1 (configuration not stated)	-11	-2	-14	57*	-3	1
COc1cc(C(=O)N/N=C(\C)Cn2nc([N+](=O)[O-])cc2C)ccc1O	-12	-8	-2	28*	7	0
CCCCCn1c(CN2CC(C)OC(C)C2)nc2c1c(=O)n(C)c(=O)n2C (configuration not stated)	-8	4	-1	24*	6	0
Cc1cc(C(C)(C)C)cc(C)c1COC(=O)c1cccnc1	1	0	-6	-7	2	1
CCOc1ccc(S(=O)(=O)Nc2cccc(C(=O)NCC(c3ccccc3)N(C)C)c2)cc1 (configuration not stated)	19	0	24	-15	-19	12
CCOc1ccc(N2CC(C(=O)Nc3nnc(Cc4ccccc4)s3)CC2=O)cc1 (configuration not stated)	-3	-2	-22	-12	15	1
CC(C)CCN(C(=S)NC(=O)C1CCCCC1)c1c(N)n(Cc2ccccc2)c(=O)[nH]c1=O	15	0	-16	-16	9	0
CC(=O)c1cn(CC(=O)Nc2ccccc2C(F)(F)F)c2ccccc12	-23	3	-5	27*	3	1
Cc1c(C(=O)N2CCCCC2)c(S(=O)(=O)NCc2ccc(Cl)cc2)c(C)n1C	-8	-3	-8	12	7	4
Cc1nn(C)c(C)c1CNC(=O)c1nn2c(c1Cl)NC(c1cccs1)CC2C(F)(F)F (configuration not stated)	-7	-2	-8	-2	-4	0
CCOc1ccc(C(=O)NC(=S)Nc2ccccc2N2CCOCC2)cc1Br	7	-1	0	-5	0	0
COC(=O)c1cccc(C(=O)N2CCC(CO)(Cc3ccccc3Cl)CC2)c1	10	3	1	-8	-1	7
CCn1c2ccc(C)cc2c2nnc(SCCN3CCCCC3)nc21	-6	-11	37*	-7	-20	0
COc1ccc(NS(=O)(=O)c2cccc(C(=O)NCC(c3ccccc3)N(C)C)c2)cc1 (configuration not stated)	6	2	19	3	-9	3
COc1ccc(N(Cc2ccccc2)N=O)cc1	-17	-1	-4	10	5	1
O=C1CC(c2ccc(F)cc2)Cc2nc(N3CCN(c4ccccc4)CC3)ncc21 (configuration not stated)	-2	-3	4	40*	-4	1
O=C1CC(c2ccc(F)cc2)CC(O)=C1C=NCCN1CCNCC1 (configuration not stated)	-5	-5	4	13	-10	0
O=C(Nc1ccc(S(=O)(=O)Nc2ncccn2)cc1)c1ccc(Br)o1	13	-1	-4	1	7	18*
CCCN1CCC(=O)N(CCOc2ccccc2)CC1	-18	-5	1	24*	4	3
CCOc1ccc(OCCC(=O)OCC(=O)NC2CCCC2)cc1	14	1	2	-6	2	2
SMILES	M1 PAM parental	M1 ag	M1 antag	CHO-K1 Ca antag	M1 PAM	M1 ag parental
Cc1ccc(NC(=O)c2ccc3nc[nH]c3c2)cc1C	-1	-1	-7	2	5	18*
CC(=O)N(c1ccc(C)cc1)C1C=CS(=O)(=O)C1 (configuration not stated)	-4	-3	-6	24*	0	0
CC(C)CN1C(=O)C(=O)N(CC(=O)N2c3ccccc3NC(=O)CC2C)C1=O (configuration not stated)	9	-1	-12	-13	8	1
Cc1ccc(NC(=O)NCc2ccccn2)c(C)c1	-5	-6	-7	-1	8	0
O=C(COC(=O)Cc1c[nH]c2ccccc12)NC1CCS(=O)(=O)C1 (configuration not stated)	-21	-2	27*	10	-8	0
CC(CNC(=O)CN1C(=O)COc2ccc(S(=O)(=O)N3CCCCC3)cc21)c1ccccc1 (configuration not stated)	27	-9	-12	-16	7	-1
CCN(CC)S(=O)(=O)c1ccc(NC(=O)C2c3ccccc3Oc3ccccc32)cc1	27	20*	8	-3	1	7
CCCCN1C(=O)C(=O)N(CC(=O)NC2CCCc3ccccc32)C1=O (configuration not stated)	17	-1	-5	-11	6	10
CCC(c1nnnn1C1CCCC1)N1CCN(C/C=C/c2ccccc2)CC1 (configuration not stated)	14	-3	-20	-10	-4	6
Cc1ccc(-n2c(SCC(N)=O)nnc2-c2ccc(S(=O)(=O)N3CCCCC3)cc2)c(C)c1	0	-6	91*	16	-26	2
O=C1C2CCCN2C(=O)N1CCCCN1CCN(c2cccc(Cl)c2)CC1 (configuration not stated)	17	-8	1	-6	-2	1
Cc1ccc(NC(=O)Nc2nnc([C@@H]3C[C@H](O)[C@@H](CO)O3)s2)cc1	1	-2	-3	-6	-2	0
CC(=O)Nc1nc(=S)n(-c2ccccc2)[nH]1	8	-4	5	-3	-2	0
CC(=O)c1cc2c(cc1NC(=O)c1ccco1)OCCO2	-11	-5	17	25*	-9	0
O=C(Nc1nc2c(F)cc(F)cc2s1)C1CC1	-5	-4	8	31*	-5	2
COc1ccccc1N(CC(=O)N1CCN(Cc2ccccc2)CC1)S(=O)(=O)c1ccccc1	14	-7	4	0	-1	1
O=C(NCCN1CCC(n2c(=O)[nH]c3ccccc32)CC1)c1cccc(Cl)c1	10	.	.	-13	.	2
CC(C)N1CCc2c(sc(NC(=S)NC(=O)c3ccccc3)c2C#N)C1	17	-8	-12	-5	9	3
